Sampled rows, rich in hits. Any-hit rate of the full collection: about 7.9%.
HCMV antiviral: qHTS Assay for inhibitors of the human cytomegalovirus (HCMV). HFF cells, HCMV-luciferase reporter, 72 h; active compounds read low. activity change, negative = inhibition, % at 57.5 µM. 4.5% of 410,000 active. AID 1259415, 2018; in the data active means activity change below about -60%; inconclusive means no clear call, values can overlap the other calls; inactive means above about -39%
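Steps: HFFs plated, 16 h 37C; compounds added; HCMV-luciferase added to MOI 1 PFU/cell; 72 h 37C; OneGlo reagent, 5 min room temperature; luminescence read, normalized to controls.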
HCV inhibitor: qHTS Assay for Inhibitors of Hepatitis C Virus (HCV) | 3.4% of 340,000 active | Huh7.5.1 HCVcc-Cre infection, luciferase reporter, 44 h | Potency, µM (highest dose often 41.8 µM), inactives show at the top dose activity change, negative = inhibition, most hits filed as inhibitors; active means well fitted inhibition curve with a large enough effect; inconclusive means small, poorly fitted or top-dose-only effect, or another doubt; inactive means no such curve, though single readings can be large or run the other way; further: potency means the concentration at half of the fitted maximal effect
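Luciferase read-out (15 sec integration) after a 15 min room-temperature substrate step quantifies HCVcc-Cre infection. Cells, 1,000 per well, had compound added 4 h post-plating, then virus at ~0.5 moi, and were cultured 44 h.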
MARV entry inh: qHTS for inhibitors of binding or entry into cells for Marburg Virus. 1.8% of 300,000 active. Marburg virus pseudotyped entry inhibition, cell reporter. AID 540276, 2011. Potency, µM (highest dose often 37.8 µM), inactives show top-dose activity change, negative = inhibition, hits mostly inhibitors; calls by dose curve; tested in HEK293 cells; further: potency means the concentration at half of the fitted maximal effect
FMDV antiviral: High Throughput Screening for Foot and Mouth Disease Virus Antivirals. FMDV antiviral cell-based qHTS. AID 1159524, 2015. Potency, µM (doses to about 57.9 µM), without a hit: at the top dose activity change, negative = inhibition, hits mostly inhibitors. 1.2% of 410,000 active; calls by dose curve; tested in HEK293T cells; further: read-out not given here; potency means the concentration at half of the fitted maximal effect; nearly all actives have a fitted effect of over 45% in size
LASV entry inh: qHTS for Inhibitors of binding or entry into cells for Lassa Virus; Lassa virus pseudotype entry inhibition, cell reporter; Potency, µM (series often up to 37.9 µM), for inactives: at the top dose activity change, negative = inhibition, most hits filed as inhibitors; 1.2% of 300,000 active; AID 540256, 2011; calls by dose curve; tested in HEK293 cells; further: potency means the concentration at half of the fitted maximal effect; nearly all actives have a fitted effect of over 50% in size
* marks the source's active call; other numbers are inactive results; ? = inconclusive; . = no result given; [ ] = remark or other dose. On the % scale 0 is the no-effect control and ±100 the full control effect.

SMILES | HCMV antiviral | HCV inhibitor | MARV entry inh | FMDV antiviral | LASV entry inh
O=C(c1cccc(F)c1)N1CC(=O)N2[C@@H](CO)[C@@H](c3ccc(Br)cc3)[C@@H]2C1 | -0.4 | . | . | . | .
Cn1c(=O)c(-c2ccc(Cl)cc2)nc2cnc(OCc3ccccc3)nc21 | . | . | . | 8.5% | .
O=C(c1cccc([N+](=O)[O-])c1)N1c2nc(-c3ccco3)nn2C2(CCCCC2)[C@@H]2CCCC[C@@H]21 | -76.9* | . | -11.6%[46.1 µM] | -20.6% | -8.0%[46.1 µM]
COc1ccccc1NC(=O)COC(=O)c1c(C)nn(-c2ccccc2)c1C | -9.9 | 14.1µM* | . | 7.7% | .
Cc1ccc(NC(=O)N2CCCCCC2)cc1C | 67.1 | 10.5% | ? | 32.3% | -16.4%[46.1 µM]
CC1CC(C)CN(C(=O)COC(=O)c2cc([N+](=O)[O-])ccc2N2CCOCC2)C1 (stereo not drawn) | -4.7 | ? | ? | -17.9% | -13.7%[46.1 µM]
O=C(C1CCCN(c2ncnc3c2nc2n3CCCCC2)C1)N1CCN(c2ccccc2)CC1 (stereo not drawn) | -62.0* | ? | . | ? | .
CC(C)(C)n1nc2c(c1NC(=O)c1cccc(Cl)c1)CS(=O)(=O)C2 | 0.1 | 2.4% | 4.2%[46.1 µM] | -17.6% | -0.6%[46.1 µM]
CCOC(=O)C1(Cc2ccccc2C)CCCN(C(=O)c2ccnn2C)C1 (stereo not drawn) | 15.2 | 7.9% | 8.1%[46.1 µM] | 22.3% | -20.0%
COc1ccc(NCC(=O)Nc2cccc(S(=O)(=O)N3CCCC3)c2)cc1Cl | 43.9 | 10µM* | . | -11.5% | .
COc1ccc2c(c1)[C@@]1(OCCC=C[C@@H]1C)C(=O)N2CC=C(C)CCC=C(C)C | . | . | -10.0%[14.2 µM] | . | .
Cc1cc(C)cc(NC(=O)C2CCN(c3nc4ccccc4nc3C(F)(F)F)CC2)c1 | 20.9 | . | . | -11.5% | -1.6%[46.1 µM]
O=C(CCCc1ccccc1)N=C1SC2CS(=O)(=O)CC2N1c1ccccc1F (stereo not drawn) | -27.1 | 17.2% | 8.1%[46.1 µM] | -4.4% | -1.1%[46.1 µM]
CC(C)CC(=O)C1CCCN(C(=O)c2ccc3oc(Cc4ccccc4)nc3c2)C1 (stereo not drawn) | -14.1 | 22.4µM* | -7.3%[46.1 µM] | -23.1% | ?
CCOC(=O)c1cc2c(=O)n3ccccc3nc2n(CCOC)c1=NC(=O)C(C)(C)C | 3.7 | ? | 2.3% | -18.3% | -1.3%
Cc1ccc(Cl)cc1-n1ncc2c(N3CCN(Cc4ccccc4)CC3)ncnc21 | -35.0 | . | . | 3.16µM* | 6.3%[46.1 µM]
C[C@H](NC(=O)C1CCN(C(=O)[C@H](Cc2ccccc2)NC(=O)OC(C)(C)C)CC1)C(=O)O | 40.8 | 8.9% | -0.6%[46.1 µM] | -9.3% | 12.5%[46.1 µM]
CCN(CC)C(=O)c1cc(Cl)ccc1NC(=O)c1ccco1 | 1.3 | -4.1% | . | -9.3% | .
COc1ccc(CCNC(=O)CSc2cn(Cc3ccccc3)c3ccccc23)cc1OC | -24.1 | 11.2µM* | -16.6% | ? | -11.6%
Cc1nc(NC(=O)c2ccc(F)cc2)sc1C(=O)Nc1ccc2c(c1)CCC2 | -14.2 | 6.5% | -6.0% | . | -21.0%
COc1ccc(NC(=O)C(=O)NCCC2CCCCN2S(=O)(=O)c2ccccc2)cc1 (stereo not drawn) | -4.2 | ? | ? | -14.5% | ?
O=C(Nc1ccc2c(c1)CCCN2C(=O)c1cccs1)c1ccccc1 | -35.7 | 31.6µM* | ? | -14.7% | ?
CCOc1cccc2sc(=NC(=O)c3ccco3)n(CC(=O)OC)c12 | 0.0 | 11.2µM* | ? | 0.0% | -26.8%[46.1 µM]
COc1ccc(OC)c(-c2cc(Cl)c3c(c2)CC(CNC(=O)C(C)N2CCOCC2)O3)c1 (stereo not drawn) | . | . | . | 8.0% | .
Cc1ccc2nc(C)cc(NCCO)c2c1 | 45.1 | -13.4% | ? | -2.7% | 0.0%
SMILES | HCMV antiviral | HCV inhibitor | MARV entry inh | FMDV antiviral | LASV entry inh
CC(C)(C)OC(=O)NCCCCCNC(=O)c1[nH]cnc1C(=O)Nc1ccc(Cl)cc1 | -39.0 | 35.5µM* | . | 31.6µM* | .
Cc1ccc(S(=O)(=O)Nc2ccc(S(=O)(=O)Nc3cc(C)nc(C)n3)cc2)cc1 | -19.3 | 12.6% | . | 84.0% | .
COCCn1c(C)cc(C(=O)CSc2nc3ccccc3s2)c1C | -83.4* | 10µM* | ? | 15.8µM* | ?
COc1cccc(Cn2cnc3c(NS(=O)(=O)c4cccc(Cl)c4Cl)c(C)c(C)cc32)c1 | -24.1 | 12.6µM* | ? | ? | ?
CCN(C(=O)C1CCN(S(=O)(=O)c2ccc3c(c2)CCCN3C(=O)C2CCC2)CC1)c1cccc(C)c1 | 20.3 | . | . | ? | ?
Cc1ccc(-n2ncc(C#N)c2/N=C/N2CCCCCC2)cc1 | -21.1 | 10µM* | 10.5% | ? | ?
NC(=O)c1ccc(Oc2ccc3ccc(=O)oc3c2)c([N+](=O)[O-])c1 | 6.4 | 4.7% | ? | 6.7% | 3.2%[46.1 µM]
C[C@]12CCC(=O)C=C1C=CC1C2CC[C@]2(C)C(=O)CCC12 (stereo partly drawn) | -69.9* | 18.6% | 6.7% | -22.6% | ?
Cc1cc(N2CC(C)OC(C)C2)n2cc(-c3ccccc3)nc2n1 (stereo not drawn) | -98.5* | -18.4% | 5.4%[46.1 µM] | 3.8% | -4.1%
CCOC(=O)CC1(C)NC(C(=O)O)C(C)(C)S1 (stereo not drawn) | -0.9 | 37.9% | 18.4% | ? | 9.1%
CCN(CC)C(=O)C1CCCN(C(=O)Nc2ccc3nsnc3c2)C1 (stereo not drawn) | 0.5 | 31.6µM* | 5.7% | 2.7% | 7.6%
CSc1ccc(/C=C/C(=O)Nc2ccccc2)cc1 | -13.5 | -28.2% | 7.08µM* | -57.0% | ?
COc1cccc(NC(=O)c2ccc(CN3CCOCC3)cc2)c1 | 196.2 | ? | ? | -5.3% | -26.7%
O=C(Nc1ccccc1-c1ccccc1)c1ccc(Cl)c([N+](=O)[O-])c1 | -32.3 | ? | 7.31µM* | -9.1% | 23.1µM*
CCC1(C2CCN(Cc3ccoc3)CC2)NC(=O)N(CC2COc3ccccc3O2)C1=O (stereo not drawn) | . | . | . | -13.3% | .
CCN(C[C@H]1N[C@@](CC)(C(=O)OC)[C@H]2C(=O)N(Cc3ccccc3)C(=O)[C@@H]12)C(=O)c1ccccc1 | -16.2 | 4.3%[8.37 µM] | . | -13.4% | .
CC(=O)c1cccc(NC(=O)c2ccc(N(C)S(C)(=O)=O)cc2)c1 | 54.3 | ? | ? | -9.9% | -7.9%
Cc1ccc(-c2csc(NC(=O)CSc3nnc4c(n3)[nH]c3ccccc34)n2)cc1 | -26.5 | -26.8% | ? | ? | 3.16µM*
O=C(CN1CCNCC1)Nc1ccc(Oc2ccccc2)cc1 | -10.5 | 7.94µM* | ? | 4.1% | -6.2%
Cc1nc(C(=O)NNC(=O)c2c(-c3c(Cl)cccc3Cl)noc2C)cs1 | ? | ? | 1.58µM* | ? | ?
CCOc1cc(C2C(C(=O)OC)=C(C)NC3=C2C(=O)c2ccccc23)cc(Br)c1OCC (stereo not drawn) | -31.7 | . | ? | -30.2% | -4.7%[46.1 µM]
COc1ccc(OC)c2[nH]c(C(=O)N/N=C/c3ccccc3O)cc12 | -92.5* | 3.16µM* | . | ? | .
COc1ccc(-c2n(Cc3ccccc3)c3ccccc3[n+]2Cc2ccccc2)cc1 | -98.0* | ? | 5.8µM* | ? | 8.2µM*

Bioassay records from PubChem.
